Source: PubChem BioAssay
Nrf2 activator: qHTS of Nrf2 Activators; Potency, µM (top dose mostly 46.1 µM), without a hit: top-dose activation, hits mostly activators; AID 624171, 2012; 0.31% of 410,000 active; AREc32 ARE-luciferase reporter (MCF7-derived line), luminescence, 24 h; note: potency is the fitted concentration of half-maximal effect; % of control where 0% means no effect; nearly all actives have a fitted effect of over 65% in size
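AREc32 cells carrying an ARE-driven firefly luciferase, 1000 cells/well in OPTI-MEM with 5% FBS, dosed after overnight attachment and incubated 24 hr at 37 deg C. Steady-Glo luminescence read after 30 min at RT.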
mIDH1 inhibitor: qHTS for Inhibitors of mutant isocitrate dehydrogenase 1 (IDH1): qHTS | Isocitrate dehydrogenase [NADP] cytoplasmic (Homo sapiens), O75874 | IDH1-R132H enzyme, NADPH consumption, diaphorase/resazurin fluorescence | Potency, µM (highest dose often 76.6 µM), without a hit: at the highest dose activity change, negative = inhibition, hits mostly inhibitors | 0.093% of 390,000 active | AID 602179, 2012; note: potency is the fitted concentration of half-maximal effect; % is set by controls: 0 for no effect and ±100 for the full control effect; nearly all actives have a fitted effect of over 65% in size
Target sequence (O75874 whole entry R132H, stated change not applied): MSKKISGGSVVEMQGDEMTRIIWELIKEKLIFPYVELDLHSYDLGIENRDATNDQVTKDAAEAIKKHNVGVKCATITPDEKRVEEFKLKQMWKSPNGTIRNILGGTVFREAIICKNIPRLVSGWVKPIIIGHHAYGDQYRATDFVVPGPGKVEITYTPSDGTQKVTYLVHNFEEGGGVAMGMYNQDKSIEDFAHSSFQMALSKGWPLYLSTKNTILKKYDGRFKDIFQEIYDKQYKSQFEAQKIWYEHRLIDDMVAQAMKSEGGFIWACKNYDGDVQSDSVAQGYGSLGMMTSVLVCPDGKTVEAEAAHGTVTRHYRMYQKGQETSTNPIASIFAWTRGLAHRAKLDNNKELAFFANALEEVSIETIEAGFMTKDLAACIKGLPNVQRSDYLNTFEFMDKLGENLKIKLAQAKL
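IDH1-R132H (0.5 ug/mL dispensed) in pH 7.5 Tris buffer was preincubated 30 min with compound, then given a substrate mix of 0.016 mM NADPH and 2 mM alpha-KG for 80 min at room temperature; remaining NADPH was read by diaphorase/resazurin fluorescence.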
Apoferritin bind: qHTS Assay for Identification of Novel General Anesthetics | apoferritin/1-aminoanthracene competitive binding, fluorescence | Potency, µM (titrated, usually from 77.5 µM), for inactives: top-dose activity change, negative = displacement, usual class: inhibitors | Ferritin light chain (Equus caballus), P02791 | 0.074% of 350,000 active | AID 485281, 2010; note: potency is the fitted concentration of half-maximal effect; % is set by controls: 0 for no effect and ±100 for the full control effect; nearly all actives have a fitted effect of over 20% in size
Target sequence (P02791 2-175 limits assumed): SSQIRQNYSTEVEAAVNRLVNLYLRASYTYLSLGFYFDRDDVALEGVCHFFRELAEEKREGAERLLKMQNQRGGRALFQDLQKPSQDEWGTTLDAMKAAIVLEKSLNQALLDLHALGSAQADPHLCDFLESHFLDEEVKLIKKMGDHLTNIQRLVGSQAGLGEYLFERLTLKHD
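Probe: 1-aminoanthracene (50% saturated, PBS). Protein: horse-spleen apoferritin, 10 uM. Incubation: 10 min, room temperature. Detection: 380 nm excitation, 535 nm emission. Analysis: normalized response, four-parameter Hill.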
Giardia kill: Small Molecules that selectively kill Giardia lamblia: qHTS; Giardia lamblia trophozoite viability; 0.15% of 340,000 active; activity change, % at 7.66 µM, hits read low; AID 540267, 2011; in the data active = activity change below about -80%; inconclusive = between about -30% and that limit;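 note: parasites exposed to compound for two days anaerobically before the ATP read; % is set by controls: 0 for no effect and ±100 for the full control effect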
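Luminescence from cellular ATP indicates surviving trophozoites (100 cells/well) following 48 hrs anaerobic compound treatment at 37 deg C; signal develops 15-30 min at room temperature.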
Nrf2 inh: Nrf2 qHTS screen for inhibitors; A549 ARE-Fluc reporter, luciferase luminescence, 18-24 h; Potency, µM (highest dose often 46 µM), for the others: at the top dose activity change, negative = inhibition, usual class: inhibitors; 2.1% of 360,000 active; note: potency is the fitted concentration of half-maximal effect; % is set by controls: 0 for no effect and ±100 for the full control effect; nearly all actives have a fitted effect of over 60% in size
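Cells were seeded and rested 2 h, then exposed to compounds for 18-24 h. CellTiter-Fluor was read first as a viability measure. BugLite was added 15 min before the final luminescent read of ARE-luciferase activity in A549 cells.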
A549 tox: Nrf2 qHTS screen for inhibitors: counterscreen for cytotoxicity; A549 ARE-Fluc cells, CellTiter-Fluor viability, 18-24 h; Potency, µM (highest dose often 46 µM), for inactives: top-dose activity change, negative = cytotoxicity, hits mostly inhibitors; 0.16% of 390,000 active; note: potency is the fitted concentration of half-maximal effect; % is set by controls: 0 for no effect and ±100 for the full control effect
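A549 ARE_Fluc cells in 5% FBS OPTI-MEM were exposed to compounds in concentration-response for 18-24 h at 37 deg C. Viability was read by CellTiter-Fluor fluorescence (Ex 405/Em 525) after 30 min, before the luciferase read.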
Active calls of the source: *; ? = inconclusive; nt = no result shown; [ ] = dose if it differs, or a comment. Hits are enriched below; roughly 2.3% of the tested compounds scored in any of these assays. Unless noted, calls come from the whole dose curve; as a rule, active = well fitted curve in the direction sought with a large enough effect; inconclusive = small, poorly fitted or top-dose-only effect, or another doubt; inactive = no such curve, though single readings can be large; an effect the other way counts as inactive or inconclusive.

SMILES	Nrf2 activator	mIDH1 inhibitor	Apoferritin bind	Giardia kill	Nrf2 inh	A549 tox
O=[N+]([O-])c1cccc(-c2ccc(/C=N/n3c(-c4ccccc4)n[nH]c3=S)o2)c1	28%	2%	-4%	-10	9%	2%
CN(C(=O)COC(=O)c1ccc(C(C)(C)C)cc1)C1CCS(=O)(=O)C1 (configuration not stated)	0%	1%	nt	-13	-7%	-6%
CN1/C(=C\C=N\O)C(C)(C)c2ccccc21	0%	0%	-14%	9	-2%	0%
CCS(=O)(=O)c1nc(S(=O)(=O)c2ccc(Cl)cc2)c(N2CCC3(CC2)OCCO3)s1	11µM*	0%	-9%	8	6%	2%
CCOC(=O)CNC(=O)CSc1nnc(NC(=O)c2ccc(C)cc2)s1	-1%	20%	-3%	-87*	?	3%
CCCCN1CC(c2nc3ccccc3n2CCCCOc2c(C)cccc2C)CC1=O (configuration not stated)	-4%	10%	-3%	nt	?	7%
Cc1ccc(N(C)S(=O)(=O)c2cccc(C(=O)Nc3ccc(N4CCOCC4)cc3)c2)cc1	2%	2%	nt	-6	?	7%
CCCCCCCCNCCS(=O)(=O)NC1CCCCC1	-1%	8%	nt	-3	22%	-1%
CC(=O)N1CCc2cc(S(=O)(=O)Nc3cccc(C(F)(F)F)c3)ccc21	-1%	6%	?	3	9.2µM*	2%
Cc1ccccc1Nc1cc2ccccc2c(=O)[nH]1	-1%	5%	4%	-12	?	16µM*
CCN1C(=C(C#N)C#N)C=Cc2cc(C)ccc21	0%	5%	-10%	22	0%	0%
CCOc1ccc(C(=O)N2CCC(c3nc(-c4ccc(S(=O)(=O)N5CCCC5)cc4)no3)CC2)cc1	0%	-3%	-1%	nt	13µM*	-12%
COc1ccc2cc(C(=O)N3CCN(Cc4ccc5c(c4)OCO5)CC3)[nH]c2c1	3%	14%	-6%	-3	21µM*	-26%
Cc1ccc(S(=O)(=O)N2CCN(c3ncnc4sccc34)CC2)cc1C	4%	7%	nt	6	?	-11%
Cc1ccc(C(=O)N2CCN(c3ncccn3)CC2)cc1	0%	2%	2%	-13	7%	2%
CCC1=Nc2cc(C(=O)NCc3ccccc3Cl)ccc2Sc2ccc(C)cc21	0%	5%	-17%	nt	nt	-11%
O=C(Nc1cc(Br)ccc1O)c1cc(-c2ccco2)on1	4.5µM*	5%	-4%	1	?	-5%
O=C(N/N=C/c1cc(Cl)cc(Cl)c1O)c1ccncc1	-1%	4%	-6%	-12	9.2µM*	-8%
COc1ccc(/C=C2\SC(=O)NC2=S)cc1OC	?	-15%	-4%	-7	?	12µM*
CC(C)c1ccc(OC(=O)c2cc(-c3ccccc3)on2)cc1	-1%	-3%	14µM*	nt	6%	-6%
COc1ccc(C(=O)NCCCNC(=O)c2cccnc2)cc1OC	0%	-6%	-3%	-12	10µM*	1%
COc1ccc(C(=O)N2CCC(c3nc(-c4ccc(S(=O)(=O)N5CCCC5)cc4)no3)CC2)cc1	0%	6%	-10%	nt	21µM*	?
CCn1c(=O)c2cc(C(=O)NCCOC)sc2c2ccccc21	0%	7%	-10%	-19	21µM*	4%
CCCCN(Cc1cc2cc(C)ccc2[nH]c1=O)C(=O)c1cccc(Cl)c1	1%	10%	?	nt	14%	9%
CC(/C=C(\NC(=O)c1ccccc1)C(=O)N=Nc1c(O)[nH]c2ccc(C)cc12)=C\c1ccccc1	8.9µM*	4%	-22%	-9	nt	?
SMILES	Nrf2 activator	mIDH1 inhibitor	Apoferritin bind	Giardia kill	Nrf2 inh	A549 tox
O=C(Nc1ccc(NC(=O)c2ccco2)c(Cl)c1)c1ccccc1	5%	-1%	-1%	-7	27%	11%
Cc1cccc(N(C(=O)c2snc(C(N)=O)c2N)C(C(=O)NC2CCCC2)c2ccncc2)c1 (configuration not stated)	0%	-4%	-12%	-13	3%	-7%
CCOc1ncccc1C(=O)Nc1ccc(C(=O)Nc2ccc(OC)cc2)cc1	-1%	6%	nt	-2	8.2µM*	-15%
Cc1csc2c(N3CCN(C(=O)c4ccc(C(C)(C)C)cc4)CC3)ncnc12	7%	0%	-3%	22	-23%	-2%
CC(C)Oc1cccc(C2CC(=O)Nc3cc4c(cc32)OCO4)c1 (configuration not stated)	1%	19%	-19%	nt	16µM*	-19%
Cn1nnnc1Sc1ncnc2scc(-c3cccc(Cl)c3)c12	nt	nt	nt	nt	23µM*	-18%
CCCNC(=O)c1cnc2c(-c3ccc(OCC)c(OCC)c3)c(C)nn2c1-c1ccccc1	0%	nt	5%	nt	?	-1%
Cc1ccc(NC(=S)N/N=C/c2ccc([N+](=O)[O-])s2)cc1	-1%	0%	-23%	?	?	23µM*
CC(C)(C)OC(=O)Cc1nnc(-c2nc3ccccc3[nH]2)s1	nt	nt	nt	nt	?	-3%
CCOC(=O)N1CCC(c2cc(=O)n3[nH]cc(C(=O)OC)c3n2)CC1	-1%	-16%	5%	12	-7%	0%
COc1cc(NS(=O)(=O)c2ccc(C(=O)O)cc2)c2nc(C)ccc2c1	nt	nt	nt	2	?	-3%
CN1CCN(C2=C(NS(=O)(=O)c3cccs3)C(=O)c3ccccc3C2=O)CC1	-1%	28%	-10%	16	?	-20%
Cc1cc(NC(=O)CSc2nc(C(C)C)nc3sc(C)c(C)c23)no1	-1%	11%	-14%	6	15µM*	?
CCOc1ccc(S(=O)(=O)n2c(C)nc3ccccc32)cc1	0%	1%	-5%	-1	-30%	-10%
O=S(=O)(NCC1CCCO1)c1ccc(-c2ccc(S(=O)(=O)NCC3CCCO3)cc2)cc1 (configuration not stated)	1%	2%	?	6	1.3µM*	2%
Cc1ccc(C(=O)Nc2ccccn2)cc1S(=O)(=O)N1CCOCC1	15%	2%	nt	19	11%	-2%
O=C(/C=C/c1ccccc1)NC(=S)Nc1ccc(N2CCOCC2)cc1	4%	4%	?	2	?	-1%
